Records with an inconclusive call do not appear. Calls of active or inactive are those of the source. Unless noted, calls follow the shape of the dose curve; as a rule, active = well fitted curve in the direction sought with a large enough effect in the repeat runs; inconclusive = weak or mixed curves; inactive = no such curve, though single readings can be large; an effect the other way counts as inactive or inconclusive.
Experiments:
[1] = qHTS assay to identify small molecule antagonists of the glucocorticoid receptor (GR) signaling pathway - cell viability counter screen (AID 720693); also: nearly all actives have a fitted effect of over 55% in size
[2] = qHTS assay for identifying genotoxic compounds that show differential cytotoxicity against isogenic chicken DT40 cell lines with known DNA damage response pathways - wild type cell line (AID 743012); also: nearly all actives have a fitted effect of over 60% in size
Procedure, shortened: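 Parental DNA repair-proficient DT40 cells, 300 per well, were pre-incubated ~0.5 h at 37 C/5% CO2, pin-dosed with compounds in DMSO, then incubated 40 h. Viability was read as CellTiter-Glo luminescence after 30 min at room temperature.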

[3] = qHTS assay for identifying genotoxic compounds that show differential cytotoxicity against isogenic chicken DT40 cell lines with known DNA damage response pathways - Rev3 mutant cell line (AID 743014); also: nearly all actives have a fitted effect of over 55% in size
[4] = qHTS assay for identifying genotoxic compounds that show differential cytotoxicity against isogenic chicken DT40 cell lines with known DNA damage response pathways - Rad54/Ku70 mutant cell line (AID 743015); also: nearly all actives have a fitted effect of over 60% in size
[5] = qHTS assay to identify small molecule antagonists of the androgen receptor (AR) signaling pathway - cell viability counter screen (AID 743033; also: nearly all actives have a fitted effect of over 45% in size)
[6] = qHTS assay to identify small molecule antagonists of the androgen receptor (AR) signaling pathway using the MDA cell line - cell viability counter screen (AID 743041; also: nearly all actives have a fitted effect of over 45% in size)
Procedure, shortened: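 MDA-kb2 AR-luc human breast carcinoma cells (MMTV-luciferase, AR/GR responsive) were treated with compounds plus R1881 agonist for 16 h at 37 °C. Viability was read as CellTiter-Fluor fluorescence in the same wells as the reporter assay.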

[7] = qHTS assay to identify small molecule antagonists of the thyroid receptor (TR) signaling pathway - cell viability counter screen (AID 743064); also: nearly all actives have a fitted effect of over 50% in size
Procedure, shortened: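 Counter screen for cytotoxicity: compound plus T3 (1 nM final) on GH3.TRE-Luc cells, 23.5 h at 37 °C, then fluorescence viability readout with CellTiter-Fluor.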

[8] = qHTS assay to identify small molecule antagonists of the thyroid receptor (TR) signaling pathway (AID 743065); also: series mostly up to about 70 µM; nearly all actives have a fitted effect of over 55% in size
Procedure, shortened: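 GH3.TRE-Luc rat pituitary cells carrying two TR response elements driving luciferase were plated for 4 h, given compound plus 1 nM T3 (final), and incubated 23.5 h at 37 C. ONE-Glo luminescence measured reporter inhibition; CellTiter-Fluor fluorescence tracked cytotoxicity.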

[9] = test system: thyroid hormone receptor (rat, GH3 cells); test: qHTS assay to identify small molecule agonists of the thyroid receptor (TR) signaling pathway (AID 743066; calls by dose curve)
[10] = biological target: Estrogen receptor (Homo sapiens) (UniProt P03372); test: qHTS assay to identify small molecule antagonists of the estrogen receptor alpha (ER-alpha) signaling pathway (AID 743069; active = well fitted curve in the direction sought with a large enough effect in the signal ratio in the repeat runs, not every such curve was filed as active; the % refers to the signal ratio)
Sequence of Estrogen receptor (Homo sapiens) (P03372 whole entry, looked up): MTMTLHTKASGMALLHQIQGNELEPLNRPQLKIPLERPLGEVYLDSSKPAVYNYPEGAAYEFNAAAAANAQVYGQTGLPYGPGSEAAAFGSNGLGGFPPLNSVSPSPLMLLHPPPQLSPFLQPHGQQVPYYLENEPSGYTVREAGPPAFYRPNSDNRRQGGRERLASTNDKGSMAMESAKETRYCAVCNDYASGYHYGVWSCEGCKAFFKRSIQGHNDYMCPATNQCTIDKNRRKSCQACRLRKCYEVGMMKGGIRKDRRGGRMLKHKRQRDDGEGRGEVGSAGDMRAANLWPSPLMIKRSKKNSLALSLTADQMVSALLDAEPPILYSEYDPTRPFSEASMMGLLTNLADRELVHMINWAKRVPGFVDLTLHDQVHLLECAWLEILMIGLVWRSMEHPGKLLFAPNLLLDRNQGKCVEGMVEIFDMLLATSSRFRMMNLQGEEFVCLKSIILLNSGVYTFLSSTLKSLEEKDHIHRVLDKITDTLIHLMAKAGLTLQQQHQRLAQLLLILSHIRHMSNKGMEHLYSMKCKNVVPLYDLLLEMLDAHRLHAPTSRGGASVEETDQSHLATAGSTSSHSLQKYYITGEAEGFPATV
Procedure, shortened: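 HEK293 cells stably carrying an ER-alpha-UAS-bla beta-lactamase reporter were pre-cultured overnight in 2% charcoal-stripped FBS medium. Test compounds in DMSO were added together with 17beta-estradiol for 18 hr at 37C. Read-out was fluorescence after 2 hr with LiveBLAzer B/G FRET substrate at room temperature.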

[11] = qHTS assay to identify small molecule antagonists of the estrogen receptor alpha (ER-alpha) signaling pathway - cell viability counter screen (AID 743074; calls by dose curve; also: nearly all actives have a fitted effect of over 45% in size)
[12] = biological target: Estrogen receptor (Homo sapiens) (UniProt P03372); test: qHTS assay to identify small molecule agonists of the estrogen receptor alpha (ER-alpha) signaling pathway (AID 743075; calls by dose curve)
[13] = biological target: Estrogen receptor (Homo sapiens) (UniProt P03372); test: qHTS assay to identify small molecule agonists of the estrogen receptor alpha (ER-alpha) signaling pathway using the BG1 cell line (AID 743079); also: nearly all actives have a fitted effect of over 20% in size
[14] = qHTS assay to identify small molecule antagonists of the estrogen receptor alpha (ER-alpha) signaling pathway using the BG1 cell line (AID 743080; calls by dose curve;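 also: BG1 cells stimulated with 17beta-estradiol alongside compound; series mostly up to about 70 µM; nearly all actives have a fitted effect of over 25% in size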)
Procedure, shortened: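 Readout is ONE-Glo luminescence, taken 30 min at room temperature after reagent addition, preceded by a CellTiter-Fluor viability read; BG1-Luc-4E2 cells had received compound and 17beta-estradiol for 21.5 h at 37 C.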

[15] = qHTS assay to identify small molecule antagonists of the estrogen receptor alpha (ER-alpha) signaling pathway using the BG1 cell line - cell viability counter screen (AID 743081);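 also: compound given together with 17beta-estradiol as the ER stimulus; series mostly up to about 70 µM; nearly all actives have a fitted effect of over 45% in size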
[16] = biological target: Aromatase (Homo sapiens) (UniProt P11511); test: qHTS assay to identify aromatase inhibitors (AID 743083); also: series mostly up to about 70 µM; nearly all actives have a fitted effect of over 55% in size
Sequence of Aromatase (Homo sapiens) (P11511 whole entry, looked up): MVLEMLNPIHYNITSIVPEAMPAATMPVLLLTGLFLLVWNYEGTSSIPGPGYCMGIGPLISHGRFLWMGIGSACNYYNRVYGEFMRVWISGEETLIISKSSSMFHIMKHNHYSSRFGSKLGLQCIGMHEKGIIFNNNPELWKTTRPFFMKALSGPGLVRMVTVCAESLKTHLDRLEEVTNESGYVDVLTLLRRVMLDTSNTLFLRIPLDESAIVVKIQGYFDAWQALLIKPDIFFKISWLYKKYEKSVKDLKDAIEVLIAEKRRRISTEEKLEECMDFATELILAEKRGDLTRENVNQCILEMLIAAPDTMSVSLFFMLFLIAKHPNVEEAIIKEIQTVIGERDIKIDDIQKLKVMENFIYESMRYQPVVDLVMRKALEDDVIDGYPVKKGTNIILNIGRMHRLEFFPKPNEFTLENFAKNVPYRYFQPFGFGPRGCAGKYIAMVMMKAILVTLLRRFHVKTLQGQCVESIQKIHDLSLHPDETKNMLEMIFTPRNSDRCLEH

[17] = biological target: Androgen receptor (Homo sapiens) (UniProt P10275); test: qHTS assay to identify small molecule antagonists of the androgen receptor (AR) signaling pathway (AID 743035; active = well fitted inhibition curve with a large enough effect in the signal ratio in the repeat runs, not every such curve was filed as active; the % refers to the signal ratio)
Sequence of Androgen receptor (Homo sapiens) (P10275 whole entry, looked up): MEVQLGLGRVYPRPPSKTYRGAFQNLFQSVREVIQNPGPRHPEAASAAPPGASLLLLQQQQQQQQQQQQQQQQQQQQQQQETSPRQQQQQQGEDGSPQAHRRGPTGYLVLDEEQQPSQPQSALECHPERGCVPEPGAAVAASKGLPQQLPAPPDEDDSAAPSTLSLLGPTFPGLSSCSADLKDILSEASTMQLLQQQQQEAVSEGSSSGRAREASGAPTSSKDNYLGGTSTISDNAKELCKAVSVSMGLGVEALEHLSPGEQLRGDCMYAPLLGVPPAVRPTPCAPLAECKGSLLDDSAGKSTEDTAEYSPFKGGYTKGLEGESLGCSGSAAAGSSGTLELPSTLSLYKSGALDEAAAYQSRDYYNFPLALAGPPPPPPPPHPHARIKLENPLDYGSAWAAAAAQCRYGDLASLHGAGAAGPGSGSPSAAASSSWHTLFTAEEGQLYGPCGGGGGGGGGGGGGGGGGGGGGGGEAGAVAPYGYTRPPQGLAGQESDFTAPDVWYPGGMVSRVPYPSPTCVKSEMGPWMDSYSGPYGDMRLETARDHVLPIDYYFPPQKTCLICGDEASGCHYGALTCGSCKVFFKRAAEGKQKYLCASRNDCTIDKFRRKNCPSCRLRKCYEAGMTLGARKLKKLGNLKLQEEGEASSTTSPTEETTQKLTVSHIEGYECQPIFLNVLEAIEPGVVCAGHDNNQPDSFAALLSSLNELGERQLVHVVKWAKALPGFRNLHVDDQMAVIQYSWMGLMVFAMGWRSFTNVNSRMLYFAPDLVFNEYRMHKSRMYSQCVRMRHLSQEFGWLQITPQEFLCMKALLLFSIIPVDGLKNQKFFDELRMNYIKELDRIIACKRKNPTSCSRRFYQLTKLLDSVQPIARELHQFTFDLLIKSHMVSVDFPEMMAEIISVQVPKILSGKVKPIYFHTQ
Procedure, shortened: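 HEK293 cells stably carrying a UAS-driven beta-lactamase reporter (AR-UAS-bla GripTite) were plated for 4 h at 37C, then given compound and the agonist R1881 and incubated 16 h. Reporter activity was read by LiveBLAzer B/G FRET fluorescence after 2 h at room temperature.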

[18] = biological target: Androgen receptor (Homo sapiens) (UniProt P10275); test: qHTS assay to identify small molecule agonists of the androgen receptor (AR) signaling pathway using the MDA cell line (AID 743040; also: nearly all actives have a fitted effect of over 20% in size)
Procedure, shortened: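 MDA-kb2 breast carcinoma cells stably carrying an MMTV-driven luciferase reporter (AR- and GR-responsive) were seeded and held 5 h at 37C, 0% CO2, then exposed to compounds in DMSO for 16 h. Luminescence was read 30 min after ONE-Glo addition.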

[19] = biological target: Androgen receptor (Homo sapiens) (UniProt P10275); test: qHTS assay to identify small molecule antagonists of the androgen receptor (AR) signaling pathway using the MDA cell line (AID 743042; also: nearly all actives have a fitted effect of over 55% in size)
Procedure, shortened: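 MDA-kb2 cells (human breast carcinoma, stably carrying an MMTV-luciferase reporter responsive to AR and GR) were plated at 3,000 cells/well and preincubated 5 hr at 37C, then given compound plus R1881 agonist for 16 h. ONE-Glo luminescence was read.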

[20] = biological target: Androgen receptor (Homo sapiens) (UniProt P10275); test: qHTS assay to identify small molecule agonists of the androgen receptor (AR) signaling pathway (AID 743036; active = well fitted activation curve with a large enough effect in the signal ratio in the repeat runs, with a control signal flat, not every such curve was filed as active; the % refers to the signal ratio)
Procedure, shortened: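 In this Tox21 qHTS, 2,000 HEK293 AR-bla cells per well were incubated with compounds for 16 h at 37C and 5% CO2. Fluorescence intensity was recorded 2 h after adding LiveBLAzer B/G FRET substrate at room temperature.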

Measured: Potency

CC(C)COC(=O)CC(C(=O)OCC(C)C)S(=O)(=O)O (configuration not stated)
inactive: [1] | [2] | [3] | [4] | [5] | [6] | [7] | [8] | [9] | [10] | [11] | [12] | [13] | [14] | [15] | [16]

CCCOCCOCCOCCO
inactive: [1] | [2] | [3] | [4] | [5] | [17] | [18] | [6] | [19] | [7] | [8] | [9] | [10] | [11] | [12] | [13] | [14] | [15] | [16]

CCNC(=O)/C=C/c1cccc(Br)c1
inactive: [1] | [2] | [3] | [4] | [5] | [18] | [6] | [7] | [11] | [15] | [16]

CC(=O)c1ccc2c(c1)CCCC2
inactive: [1] | [2] | [3] | [4] | [5] | [6] | [7] | [8] | [9] | [10] | [11] | [14] | [15] | [16]

CCN(CCC#N)c1ccccc1
inactive: [1] | [2] | [3] | [4] | [5] | [6] | [7] | [8] | [9] | [10] | [11] | [12] | [13] | [14] | [15] | [16]

CNC(=O)NC
inactive: [1] | [2] | [3] | [4] | [5] | [17] | [20] | [18] | [6] | [19] | [8] | [9] | [10] | [11] | [12] | [13] | [14] | [15] | [16]

O=C1OC(=O)c2ccccc21
inactive: [1] | [2] | [3] | [4] | [5] | [6] | [7] | [8] | [9] | [10] | [11] | [12] | [13] | [14] | [15] | [16]

CCCCCC(=O)OCC
inactive: [1] | [2] | [3] | [4] | [5] | [6] | [7] | [8] | [9] | [10] | [11] | [12] | [13] | [14] | [15] | [16]

O=C(O)c1ccccc1C(=O)OCc1ccccc1
inactive: [1] | [2] | [3] | [4] | [5] | [20] | [18] | [19] | [8] | [9] | [10] | [12] | [13] | [15] | [16]

Source: PubChem BioAssay (Tox21)
